Laboratory results published in PubChem BioAssay (NCATS).
Records with an inconclusive call do not appear. Calls of active or inactive are those of the source. Unless noted, the call rests on the fitted dose curve; in most records, active means well fitted curve in the direction sought with a large enough effect; inconclusive means small, poorly fitted or top-dose-only effect, or another doubt; inactive means no such curve, though single readings can be large; an effect the other way counts as inactive or inconclusive.

Tests used:
[1] = target: Mitogen-activated protein kinase 10 (Mus musculus) (UniProt Q61831); experiment: JNK3 AlphaScreen Assay (AID 530; active means well fitted curve in either direction with a large enough effect, not every such curve was filed as active;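 further: kinase came from lysate of stimulated human HepG2 cells; signal reports phosphorylation of biotinylated GST-cJun 1-79 at Ser73 with 10 µM ATP; on the % scale 0 is the no-effect control and ±100 the full control effect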)
Summary of the method: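 JNK3 came from HepG2 lysates pre-activated with IL-1beta and TNF-alpha and phosphorylated biotinylated GST-cJun (1-79) at 10 uM ATP, pH 7.6, room temperature. Compounds were titrated. AlphaScreen signal used anti-phospho-cJun (Ser73) antibody.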

[2] = Cell Viability - N2a (AID 540); conditions: N2a mouse neuroblastoma cell viability; at 92.2 µM (top of the series);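 further: cells exposed to compound for 40 h at 37 °C; plate controls were DMSO alone for no effect and tamoxifen control for full effect; nearly all actives have a fitted effect of over 45% in size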
Summary of the method: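 First, 1500 N2a cells per well incubate 5 hr at 37 °C; next, compounds are added and incubated 40 hr at 37 °C; finally CellTiter-Glo is added and luminescence read after 20 min, with AC50 derived by Hill modeling.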

[3] = Cell Viability - HUV-EC-C (AID 542);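 further: cells exposed to compound for 40 hours; on the % scale 0 is the no-effect control and ±100 the full control effect; nearly all actives have a fitted effect of over 35% in size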
Summary of the method: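 Decrease in cellular ATP, quantified by luciferase luminescence, reflects toxicity in normal human vascular endothelial HUV-EC-C cells given compound for 40 hr in complete culture medium. Values are AC50s from concentration-response curves.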

[4] = Cell Viability - H-4-II-E (AID 543);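 further: cells exposed to compound for 40 hours; on the % scale 0 is the no-effect control and ±100 the full control effect; nearly all actives have a fitted effect of over 35% in size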
Summary of the method: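 Here, cytotoxicity is measured in the rat hepatoma line H-4-II-E as loss of intracellular ATP after 40 hr compound treatment, detected by luciferase luminescence.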

[5] = Cell Viability - Renal Proximal Tubule (AID 545); conditions: renal proximal tubule cells viability, primary cells of rat origin; at 91.7 µM (top of the series);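 further: cells exposed to compound for 40 hours; 0% = DMSO only and -100% = 100 µM tamoxifen; nearly all actives have a fitted effect of over 40% in size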
Summary of the method: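 Primary rat renal proximal tubule cells (1000/well) were treated with compounds for 40 hr at 37 °C in complete medium. Intracellular ATP was measured by CellTiter-Glo luminescence, and AC50 values came from Hill-equation fits of concentration-response data.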

[6] = Cellular Toxicity (caspase-3) HepG2 (AID 654);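 further: cells exposed to compound for 16 hours before reading; 0% = DMSO alone and 100% = caspase signal from 100 µM tamoxifen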
Summary of the method: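 qHTS, HepG2, 1500 cells/well, complete medium; cpd 16 h 37 °C; Caspase-Glo 3/7, 20 min RT; lum. Norm: DMSO vs 100 uM tamoxifen; AC50 Hill fit.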

[7] = Cellular Toxicity (caspase-3) Jurkat (AID 655);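 further: cells exposed to compound for 16 h at 37 °C before reading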
Summary of the method: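 Jurkat cells (5000/well) in complete medium were treated with compounds for 16 hr at 37 °C, then Caspase-Glo 3/7 luminescence was read after 20 min at room temperature. Data normalized to DMSO (basal) and 100 uM tamoxifen (100%); AC50 from Hill fit.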

[8] = Cellular Toxicity (caspase-3) HUV-EC-C (AID 656);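 further: 0% = DMSO basal and 100% = 100 µM tamoxifen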
Summary of the method: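 HUV-EC-C endothelial cells, 1000/well, were pre-incubated 5 hr at 37°C, then exposed to compounds for 16 hr at 37°C. Caspase-Glo 3/7 luminescence was read after 20 min at room temperature. AC50 came from Hill fits, normalized to DMSO and 100 uM tamoxifen.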

[9] = Cellular Toxicity (caspase-3) SHSY5Y (AID 657)
Summary of the method: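 SH-SY5Y human neuroblastoma cells (1500/well) were treated with compounds for 16 h at 37 °C, then Caspase-Glo 3/7 luminescence was read after 1 h at room temperature. Data normalized to DMSO and 10 uM staurosporine; AC50 from Hill fits.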

[10] = Cellular Toxicity (caspase-3) BJ (AID 658); conditions: Potency: caspase-3 activation;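 further: 0% = DMSO basal and 100% = 10 µM staurosporine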
Summary of the method: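 Luminescent aminoluciferin-substrate cleavage reports caspase 3/7 activity in normal human BJ fibroblasts after 16 hr compound exposure at 37 °C. Normalized to DMSO (basal) and 10 uM staurosporine (100%); AC50 from Hill fit of concentration-response.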

[11] = Cellular Toxicity (caspase-3) MRC-5 (AID 659);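 further: 0% = DMSO basal and 100% = 10 µM staurosporine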
Summary of the method: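 Luminescence from caspase-cleaved aminoluciferin substrate (Caspase-Glo 3/7, 1 hr RT) reports caspase 3/7 activity in MRC-5 lung fibroblasts after 16 hr compound exposure. Normalized to DMSO basal and 10 uM staurosporine as 100%; AC50 from Hill fits.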

[12] = Cellular Toxicity (caspase-3) Mesangial (AID 660);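 further: combined caspase 3 and 7 activity read by Caspase-Glo luminescence; cells exposed to compound for 16 h before the caspase read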
Summary of the method: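 Concentration-response qHTS: compound-induced rise in caspase 3/7 luminescence in human mesangial cells after 16 h, normalized to DMSO and 100 uM tamoxifen controls.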

[13] = Cellular Toxicity (caspase-3) SK-N-SH (AID 661); conditions: SK-N-SH caspase-3 activation, qHTS; caspase-3 activation: at 91.7 µM (top of the series), DMSO as zero, staurosporine as full;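 further: 0% = DMSO basal and 100% = 10 µM staurosporine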
Summary of the method: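 Caspase 3/7 activation is measured as a luminescence increase from aminoluciferin released by substrate cleavage in SK-N-SH cells after 16 hr compound treatment; values are AC50 from concentration-response curves.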

[14] = Cellular Toxicity (caspase-3) H-4-II-E (AID 663);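 further: cells exposed to compound for 16 hr before readout; 0% = DMSO basal and 100% = 100 µM tamoxifen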
Summary of the method: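 Luminescence from caspase-cleaved aminoluciferin substrate, read 20 min after reagent addition, reports caspase 3/7 activation in rat H-4-II-E cells after 16 hr compound exposure. Normalized to DMSO (basal) and 100 uM tamoxifen (100%); AC50 from Hill fits.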

[15] = Cell Viability - NIH 3T3 (AID 541); conditions: NIH 3T3 cell viability, qHTS; activity change, negative = cytotoxicity: at 92.2 µM (top of the series);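 further: cells exposed to compound for 40 hours; plate controls were DMSO alone for no effect and tamoxifen positive control for full effect; nearly all actives have a fitted effect of over 25% in size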
Summary of the method: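 AC50 values reflect concentration-dependent loss of intracellular ATP in NIH 3T3 cells after 40 hr treatment in complete culture medium, quantified by luciferase-based luminescence.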

[16] = Cell Viability - SH-SY5Y (AID 544);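 further: cells exposed to compound for 40 hours; 0% = DMSO alone and -100% = 100 µM tamoxifen; nearly all actives have a fitted effect of over 55% in size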
Summary of the method: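 Cytotoxicity is scored as a concentration-dependent fall in intracellular ATP in human SH-SY5Y cells treated 40 hr in complete culture medium. Potency is expressed as AC50 from a Hill equation fit.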

[17] = Cell Viability - Mesenchymal (AID 546);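 further: cells exposed to compound for 40 hours before reading; 0% = DMSO only and -100% = 100 µM tamoxifen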
Summary of the method: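 Normal human renal glomerulus-derived kidney mesenchymal cells, 1000 per well in complete medium, were treated with compounds for 40 hr at 37 °C. Viability was read as intracellular ATP by CellTiter-Glo luminescence; AC50 values came from Hill-equation fits of qHTS concentration-response data.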

Oc1cccc(O)c1O
inactive: outcome [1] | activity change, negative = cytotoxicity [2] -18.3% | Potency [3] | Potency [4] | activity change, negative = cytotoxicity [5] -27.7% | outcome [6] | Potency [7] | outcome [8] | Potency [9] | Potency [10] | outcome [11] | outcome [12] | Potency [13] | outcome [14]

NC(N)=O
inactive: activity change, negative = cytotoxicity [2] 12.5% | activity change, negative = cytotoxicity [15] -1.75% | Potency [3] | Potency [4] | Potency [16] | activity change, negative = cytotoxicity [5] -9.08% | outcome [17] | outcome [6] | Potency [7] | outcome [8] | Potency [9] | Potency [10] | outcome [11] | outcome [12] | Potency [13] | outcome [14]

OC[C@H]1O[C@@H]2O[C@H]3[C@H](O)[C@@H](O)[C@@H](O[C@H]4[C@H](O)[C@@H](O)[C@@H](O[C@H]5[C@H](O)[C@@H](O)[C@@H](O[C@H]6[C@H](O)[C@@H](O)[C@@H](O[C@H]7[C@H](O)[C@@H](O)[C@@H](O[C@H]1[C@H](O)[C@H]2O)O[C@@H]7CO)O[C@@H]6CO)O[C@@H]5CO)O[C@@H]4CO)O[C@@H]3CO
inactive: outcome [1] | activity change, negative = cytotoxicity [2] -3.62% | activity change, negative = cytotoxicity [15] -6.68% | Potency [3] | Potency [4] | Potency [16] | activity change, negative = cytotoxicity [5] -2.88% | outcome [17] | outcome [6] | Potency [7] | outcome [8] | Potency [9] | Potency [10] | outcome [11] | outcome [12] | Potency [13] | outcome [14]

CC1=CC(=O)NS(=O)(=O)O1
inactive: outcome [1] | activity change, negative = cytotoxicity [2] -19.6% | activity change, negative = cytotoxicity [15] -8.99% | Potency [3] | Potency [4] | Potency [16] | activity change, negative = cytotoxicity [5] -8.28% | outcome [17] | outcome [6] | Potency [7] | outcome [8] | Potency [9] | Potency [10] | outcome [11] | outcome [12] | Potency [13] | outcome [14]

CCOC(C)OCC
inactive: outcome [1] | activity change, negative = cytotoxicity [2] -0.722% | activity change, negative = cytotoxicity [15] -3.45% | Potency [3] | Potency [4] | Potency [16] | activity change, negative = cytotoxicity [5] -8.55% | outcome [17] | outcome [6] | Potency [7] | outcome [8] | Potency [9] | Potency [10] | outcome [11] | outcome [12] | Potency [13] | outcome [14]
